According to the supplement of paper PMC7156485:
± gives the standard deviation of the averaged measurements.

Assays:
Conditions in all cases: concentration: 10 µM; 24 h
[1] = system: HCC1569; assay: cell number relative to DMSO (% of DMSO); higher = more cells (less growth inhibition / toxicity)
How it was run: (§1)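 HCC1569 and TDF cells were seeded at 800 per well in 384-well plates in RPMI with 10% FBS and treated with compounds at 10 µM for 24 h at 37 °C, in triplicate. After fixation in 3.7% formaldehyde, cells were stained with a rabbit anti-H1.0 antibody, an AlexaFluor 647 secondary and DAPI, and six fields per well were imaged at ×10. H1.0 nuclear intensity or cell number is given as percent of the plate control, using the median of replicates, with HCC1569 values smoothed for positional effects.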

[2] = system: TDF; assay: as above
How it was run: as §1

[3] = system: TDF; assay: H1.0 immunofluorescence intensity relative to DMSO (% of DMSO); higher = stronger H1.0 induction, active = 120 or more
How it was run: as §1

[4] = system: HCC1569; assay: H1.0 immunofluorescence intensity relative to DMSO (% of DMSO); higher = stronger H1.0 induction, active = 140 or more
How it was run: as §1
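Wherever H1.0 immunofluorescence intensity relative to DMSO is given: TDF is a line of transformed human dermal fibroblasts of mesenchymal origin.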
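Wherever cell number relative to DMSO is given: TDF denotes transformed human dermal fibroblasts of mesenchymal origin.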

Structure (SMILES) | cell number [1] | cell number [2] | H1.0 immunofluorescence intensity [3] | H1.0 immunofluorescence intensity [4]
Cl.FC(F)(F)c1cccc(C2=CCN(CCc3ccc4ccccc4c3)CC2)c1 | 109 | 96.7 | 96.3 (inactive) | 100 (inactive)
CCCN1CC(CSC)CC2c3cccc4[nH]cc(c34)CC21.CS(=O)(=O)O (stereo not drawn) [Pergolide methanesulfonate] | 98.8 | 98.2 | 98.1 (inactive) | 94.4 (inactive)
Ic1ccccc1CNC1C2CCN(CC2)C1C(c1ccccc1)c1ccccc1.O=C(O)C(=O)O [L-703,606 oxalate] | 85.3 | 91.8 | 114 (inactive) | 128 (inactive)
COc1ccc(CC2NCCc3cc(OC)c(OC)cc32)cc1OC.Cl (stereo not drawn) | 99.3 | 109 | 94.3 (inactive) | 80.5 (inactive)
Br.CN1CCc2cc(O)cc3c2C1Cc1ccc(O)c(O)c1-3 (stereo not drawn) [R(-)-2,10,11-Trihydroxyaporphine hybrobromide] | 99 | 113 | 84.4 (inactive) | 94.3 (inactive)
Br.CC(Cc1ccc(O)cc1)NCC(O)c1cc(O)cc(O)c1 (stereo not drawn) [Fenoterol hydrobromide] | 104 | 105 | 88.3 (inactive) | 112 (inactive)
CC=C1CC(C)C(C)(O)C(=O)OCC2=CCN3CCC(OC1=O)C23 (stereo not drawn) [Senecionine] | 98.6 | 101 | 108 (inactive) | 91.8 (inactive)
Cc1c(N)nc(C(CC(N)=O)NCC(N)C(N)=O)nc1C(=O)NC(C(=O)NC(C)C(O)C(C)C(=O)NC(C(=O)NCCc1nc(-c2nc(C(=O)NCCC[S+](C)C)cs2)cs1)C(C)O)C(OC1OC(CO)C(O)C(O)C1OC1OC(CO)C(O)C(OC(N)=O)C1O)c1cnc[nH]1.O=S(=O)([O-])O (stereo not drawn) [Bleomycin sulfate] | 93.1 | 99.4 | 88.5 (inactive) | 99.1 (inactive)
CN(C)C(=O)C(CCN1CCC(O)(c2ccc(Cl)cc2)CC1)(c1ccccc1)c1ccccc1.Cl [Loperamide hydrochloride] | 84.8 | 88.6 | 102 (inactive) | 122 (inactive)
CCC1C=CC=CCC(C)C(O)C(C)(O)C(=O)C(C)C(O)C(C)C(=O)C(C)C(O)C(C)C=CC(=O)OC2C(C)C(CC1)OC1(CCC(C)C(CC(C)O)O1)C2C (stereo not drawn) [Oligomycin A] | 79.8 ± 16 | 87 ± 27 | 93.9 (inactive) | 114 (inactive)
O=c1[nH]c2ccccc2n1CCCN1CCC(n2c(=O)[nH]c3cc(Cl)ccc32)CC1 [Domperidone] | 97.7 | 98.7 | 94.7 (inactive) | 109 (inactive)
CN(C)C(=O)Oc1cc(OC(=O)N(C)C)cc(C(O)CNC(C)(C)C)c1 (stereo not drawn) [Bambuterol] | 101 | 112 | 93.5 (inactive) | 106 (inactive)
COc1ccc2c(c1)[nH]c1c(C)nccc12 [Harmine] | 87.2 ± 2.5 | 94.9 ± 3.2 | 99.7 (inactive) | 106 (inactive)
CC(=O)[C@H]1CC[C@H]2[C@@H]3CC[C@H]4C[C@](C)(O)CC[C@]4(C)[C@H]3CC[C@]12C [(3alpha,5alpha)-3-hydroxy-3-methylpregnan-20-one] | 105 | 93 | 101 (inactive) | 111 (inactive)
CCCC(C)(COC(N)=O)COC(=O)NC(C)C (stereo not drawn) [Carisoprodol] | 97.4 | 90.8 | 99.6 (inactive) | 106 (inactive)
O=C(O)C1C2CCC(O2)C1C(=O)O (stereo not drawn) [Endothall] | 97.6 | 97.8 | 108 (inactive) | 129 (inactive)
CC1=C2CC3C(CC=C4CC(O)CCC43C)C2CCC12OC1CC(C)CNC1C2C (stereo not drawn) [Cyclopamine] | 104 | 107 | 94.9 (inactive) | 92 (inactive)
Cc1nccc2c1[nH]c1ccccc12 [Harmane] | 100 ± 0.98 | 106 ± 11 | 97 (inactive) | 96.7 (inactive)
CC1OCC(C[N+](C)(C)C)O1.[I-] (single isomer, unassigned; (+)) [(+)-cis-Dioxolane iodide] | 102 | 103 | 96 (inactive) | 99.6 (inactive)
CC(=O)OC1C(c2ccc(=O)oc2)C2(C)CCC3C(CCC4CC(O)CCC43C)C23OC13 (stereo not drawn) [Cinobufagin] | 53.5 | 42.2 | 115 (inactive) | 99.5 (inactive)
Nc1ccc(CCN2CCN(c3cccc(C(F)(F)F)c3)CC2)cc1 | 95.1 | 98.9 | 99.4 (inactive) | 107 (inactive)
COc1ccc(Cc2nccc3cc(OC)c(OC)cc23)cc1OC.Cl [Papaverine hydrochloride] | 87.1 ± 1.7 | 77.7 ± 7.8 | 102 (inactive) | 126 (inactive)
Cl.O=C(O)Cc1cnc[nH]1 [Imidazole-4-acetic acid hydrochloride] | 105 | 107 | 93 (inactive) | 93.3 (inactive)
CC(C)Oc1cccnc1N(C)C1CCN(Cc2ccccc2)CC1.O=C(O)C=CC(=O)O | 103 | 106 | 99 (inactive) | 112 (inactive)

Structure (SMILES) | cell number [1] | cell number [2] | H1.0 immunofluorescence intensity [3] | H1.0 immunofluorescence intensity [4]
CC12CCC(O)CC1CCC1C2CCC2(C)C(C3=CC(=O)OC3)C(O)CC12O (stereo not drawn) [Gitoxigenin] | 104 | 73.1 | 103 (inactive) | 81.4 (inactive)
CN1CC(C(=O)NC2(C)OC3(O)C4CCCN4C(=O)C(Cc4ccccc4)N3C2=O)CC2c3cccc4[nH]cc(c34)CC21.CS(=O)(=O)O (stereo not drawn) [Dihydroergotamine methanesulfonate] | 102 | 108 | 90.1 (inactive) | 95.5 (inactive)
N#CC(C#N)=Cc1ccc(O)c(O)c1 [Tyrphostin 23] | 92.8 | 93.1 | 94.4 (inactive) | 102 (inactive)
C#C[C@]1(O)CC[C@H]2[C@@H]3CC[C@H]4Cc5nc6nc7ccccc7n6cc5C[C@]4(C)[C@H]3CC[C@@]21C | 74.8 | 88.1 | 99 (inactive) | 145 (active)
CC(C)N(CCC(C(N)=O)(c1ccccc1)c1ccccn1)C(C)C.O=P(O)(O)O (stereo not drawn) [Disopyramide phosphate] | 106 | 105 | 97.6 (inactive) | 94.1 (inactive)
CN1CC(CNC(=O)OCc2ccccc2)CC2c3cccc4c3c(cn4C)CC21 (stereo not drawn) [Metergoline] | 97.2 | 105 | 118 (inactive) | 120 (inactive)
O=C(O)C1CCN1 [L-azetidine-2-carboxylic acid] | 100 | 103 | 92.3 (inactive) | 92 (inactive)
Cl.Clc1cc(I)cc(Cl)c1NC1=NCCN1 [p-Iodoclonidine hydrochloride] | 102 | 101 | 94.9 (inactive) | 85.2 (inactive)
Br.NCc1cc(=O)[nH]o1 [Muscimol hydrobromide] | 103 | 119 | 89.5 (inactive) | 91 (inactive)
Cl.Cl.c1ccc(CCCN2CCN(CCOC(c3ccccc3)c3ccccc3)CC2)cc1 | 98.6 | 91.5 | 103 (inactive) | 102 (inactive)
CCC1(C2OC(C3OC(O)(CO)C(C)CC3C)CC2C)CCC(C2(C)CCC3(CC(O)C(C)C(C(C)C(OC)C(C)C(=O)[O-])O3)O2)O1.[Na+] (stereo not drawn) [Monensin] | 90.4 | 74.5 | 120 (active) | 186 (active)
CCCCCC=CCC=CCC=CCC=CCCCC(=O)NCCO [Anandamide (20:4, n-6)] | 103 | 94.1 | 99.2 (inactive) | 96.7 (inactive)
CCCN1CC(CSC)CC2c3cccc4[nH]cc(c34)CC21.CS(=O)(=O)O (stereo not drawn) [Pergolide mesylate] | 95.8 | 102 | 93.3 (inactive) | 112 (inactive)
CC1=CC(=O)C2=C(C)CC(O)C3C(C)C(=O)OC3C12 (stereo not drawn) [Austricin] | 101 | 97.7 | 96.7 (inactive) | 98.1 (inactive)
CCCC[N+]1(C)C2CC(OC(=O)C(CO)c3ccccc3)CC1C1OC12 (stereo not drawn) [Scopolamine N-butyl] | 103 | 111 | 91.4 (inactive) | 100 (inactive)
CCS(=O)(=O)Nc1cccc(C(=C2CCCCC2)c2cnc[nH]2)c1 | 99.6 | 101 | 94.6 (inactive) | 92.5 (inactive)
CCC1(O)C(=O)OCc2c1cc1n(c2=O)Cc2cc3ccccc3nc2-1 [(S)-(+)-Camptothecin] | 54.2 | 26.9 | 126 (active) | 114 (inactive)
COc1ccc2c(c1OC)C(=O)OC2C1c2cc3c(cc2CCN1C)OCO3 (single isomer, unassigned; (+)) [(+)-Hydrastine] | 98.7 | 104 | 96.4 (inactive) | 89.2 (inactive)
Cl.Oc1ccc2c3c1OC1c4[nH]c5ccccc5c4CC4(O)C(C2)N(CC2CC2)CCC314 (stereo not drawn) [Naltrindole hydrochloride] | 101 | 99.3 | 96.4 (inactive) | 114 (inactive)
C/C(Nc1ccccc1)=C1\C(=O)NC(Cc2ccccc2)C1=O (stereo not drawn) [(3E)-3-(1-anilinoethylidene)-5-benzyl-2,4-pyrrolidinedione] | 60.4 | 7.27 | 193 (active) | 148 (active)
CN(C)C(=O)Oc1cccc([N+](C)(C)C)c1 [Neostigmine] | 104 | 112 | 96.8 (inactive) | 101 (inactive)
NC1(C(=O)O)CCC(C(=O)O)C1 (mixture of isomers) | 104 | 106 | 96.5 (inactive) | 95.1 (inactive)
O=C1CCCN1CC#CCN1CCCC1 [Oxotremorine] | 101 | 109 | 88.5 (inactive) | 102 (inactive)
